Consider one molecule from PubChem BioAssay (NCATS).

A short description of experiment [1]: Cell Viability - LYMP2-025 (AID 976).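 Also: series mostly up to about 92 µM; plate controls were DMSO only for no effect and tetraoctylammonium bromide control for full effect.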 The gist of the method:
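Human lymphoblastoid LYMP2-025 cells, 2500/well, exposed 24 h at 37 C in complete medium in 1536-well qHTS. Viability as cellular ATP by CellTiter-Glo luminescence; AC50 from Hill fits of concentration-response data.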

The nature of experiment [2]: Cell Viability - LYMP2-002 (AID 977).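 Also: series mostly up to about 92 µM; plate controls were DMSO only for no effect and 92 µM tetraoctylammonium bromide for full effect.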 In outline: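 Luminescent ATP readout (CellTiter-Glo, 30 min room temperature) after 24 h compound exposure at 37 C of a human lymphoblastoid line, 2500 cells/well. AC50 values derived by standard Hill fitting of qHTS concentration-response data.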
A short description of experiment [3]: Cell Viability - LYMP2-006 (AID 978). Also: series mostly up to about 92 µM; % is scaled to controls: 0 for no effect and ±100 for the full control effect; nearly all actives have a fitted effect of over 60% in size. In outline:
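Concentration-dependent loss of intracellular ATP in a human lymphoblastoid line after 24 hr treatment at 37 C was measured by CellTiter-Glo luminescence, with AC50 values obtained from standard Hill-equation modelling.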

The nature of experiment [4]: Cell Viability - LYMP2-007 (AID 979).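 Also: cells exposed to compound for 24 h before reading; 0% = DMSO only and the negative end = 92 µM tetraoctylammonium bromide; nearly all actives have a fitted effect of over 60% in size.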 The gist of the method: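 Human lymphoblastoid LYMP2-007 cells (2500/well) preincubated 5 h at 37 C, then treated 24 h at 37 C in complete medium. Viability by CellTiter-Glo ATP luminescence after 30 min at room temperature; AC50 from Hill fits.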
Experiment [5] can be described thus: Cell Viability - LYMP2-008 (AID 980). Also: % is scaled to controls: 0 for no effect and ±100 for the full control effect; nearly all actives have a fitted effect of over 60% in size. The gist of the method: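 LYMP2-008 lymphoblastoid cells (2500/well) plated 5 h, then treated 24 h at 37 C in complete medium. Viability read as intracellular ATP by CellTiter-Glo luminescence after 30 min at room temperature; AC50 from Hill fits.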
Experiment [6] in a line: Cell Viability - LYMP2-010 (AID 981). Also: % is scaled to controls: 0 for no effect and ±100 for the full control effect; nearly all actives have a fitted effect of over 55% in size. In outline:
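Human lymphoblastoid LYMP2-010 cells (2500/well) treated 24 h at 37 C in complete medium; viability read as intracellular ATP by CellTiter-Glo luminescence. AC50 from Hill fits of concentration-response data; tetraoctylammonium bromide positive control.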

Experiment [7] in a line: Cell Viability - LYMP2-012 (AID 982).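 Also: cellular ATP by luciferase luminescence where a drop means cytotoxicity; cells exposed to compound for one day before reading; 0% = DMSO only and full loss = 92 µM tetraoctylammonium bromide; nearly all actives have a fitted effect of over 55% in size.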
Experiment [8] is described as follows: Cell Viability - LYMP2-014 (AID 983).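 Also: series mostly up to about 92 µM; plate controls were DMSO only for no effect and 92 µM tetraoctylammonium bromide for full effect; nearly all actives have a fitted effect of over 50% in size.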 The gist of the method: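 LYMP2-014 human lymphoblastoid cells, 2500/well, treated 24 h at 37 C in complete medium; viability by CellTiter-Glo ATP luminescence after 30 min at room temperature. AC50 from Hill fits of qHTS concentration-response; tetraoctylammonium bromide positive control.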
The nature of experiment [9]: Cell Viability - LYMP2-016 (AID 984). Also: % is scaled to controls: 0 for no effect and ±100 for the full control effect; nearly all actives have a fitted effect of over 55% in size. In outline:
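Acute toxicity in a Coriell human lymphoblastoid line is scored as loss of intracellular ATP over 24 h of treatment in complete medium. CellTiter-Glo signal is fitted across concentrations with the Hill equation to give AC50.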

Experiment [10] in a line: Cell Viability - LYMP2-018 (AID 985).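 Also: compound exposure lasted 24 hr at 37 °C; plate controls were DMSO only for no effect and tetraoctylammonium bromide at 92 µM for full effect; nearly all actives have a fitted effect of over 50% in size.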 The gist of the method:
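Human lymphoblastoid LYMP2-018 cells, 2500/well, settled 5 hr at 37 C then exposed to compound 24 hr at 37 C; intracellular ATP measured by CellTiter-Glo luminescence. AC50 from Hill-equation concentration-response fits.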

Experiment [11] in a line: Cell Viability - LYMP2-020 (AID 986).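 Also: series mostly up to about 92 µM; plate controls were DMSO only for no effect and tetraoctylammonium bromide at 92 µM for full effect; nearly all actives have a fitted effect of over 55% in size.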 The gist of the method: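 Human lymphoblastoid LYMP2-020 cells (2500/well) preincubated 5 h at 37 C, then treated 24 h at 37 C. Viability measured as intracellular ATP by CellTiter-Glo luminescence after 30 min at room temperature; AC50 from Hill fits.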
Experiment [12] is described as follows: Cell Viability - LYMP2-022 (AID 987). The gist of the method:
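LYMP2-022 lymphoblastoid cells (2500/well, complete medium) were treated with compounds for 24 hours at 37 C; intracellular ATP was then read by CellTiter-Glo luminescence after 30 min at room temperature. AC50 values were derived from Hill-equation fits.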

Experiment [13] can be described thus: Cell Viability - LYMP2-024 (AID 988).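 Also: plate controls were DMSO only for no effect and 92 µM tetraoctylammonium bromide for full effect; nearly all actives have a fitted effect of over 60% in size.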 The gist of the method:
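Human lymphoblastoid LYMP2-024 cells (2500/well) rested 5 hr, then treated with compound for 24 hr at 37 C in complete medium. Viability was measured as intracellular ATP by CellTiter-Glo luminescence. AC50 values came from Hill-equation fits.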

A short description of experiment [14]: Cell Viability - LYMP2-026 (AID 989). Also: % is scaled to controls: 0 for no effect and ±100 for the full control effect; nearly all actives have a fitted effect of over 50% in size. The gist of the method: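 Human lymphoblastoid LYMP2-026 cells, 2500/well, exposed to compound 24 h at 37 C in complete medium. Viability as intracellular ATP by CellTiter-Glo luminescence; AC50 from Hill fits of qHTS concentration-response.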
A short description of experiment [15]: Cell Viability - LYMP1-002 - Assay at 24 hr (AID 993). Also: % is scaled to controls: 0 for no effect and ±100 for the full control effect. In outline: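 Human lymphoblastoid LYMP1-002 cells (2500/well) treated 24 h at 37 °C; viability as intracellular ATP by CellTiter-Glo luminescence. Tetraoctylammonium bromide as positive control; AC50 from Hill-equation fits of qHTS concentration-response.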
Experiment [16] can be described thus: Cell Viability - LYMP1-002 - Assay at 40 hr (AID 994). The gist of the method: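 LYMP1-002 human lymphoblastoid cells (2500/well, complete medium) were treated with compounds for 40 hr at 37 C. Intracellular ATP was measured by CellTiter-Glo luminescence, and AC50 values came from Hill-equation fits of concentration-response data; tetraoctylammonium bromide was the positive control.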

Experiment [17] addresses Estrogen receptor (Homo sapiens) (UniProt P03372). The experiment is described as follows: qHTS assay for small molecule antagonists of estrogen receptor alpha signaling (AID 588513; active = well fitted curve in the direction sought with a large enough effect in the signal ratio, with a control signal flat, not every such curve was filed as active; the % refers to the signal ratio; also: % is scaled to controls: 0 for no effect and ±100 for the full control effect). In outline:
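Cells were plated at 5000/well and incubated 4 h at 37 C. Compounds were added as 1:2 dilution series, duplicates. 17-beta-estradiol (0.5nM final) was added for 18 h before CCF4 detection.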
On the technique in general: In qHTS, concentration-response curves come from the screen itself.

Experiment [18] has the same target. The experiment is described as follows: qHTS assay for small molecule agonists of estrogen receptor alpha signaling (AID 588514; calls by dose curve;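 also: 0% = vehicle only and 100% = reference agonist; nearly all actives have a fitted effect of over 70% in size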). The gist of the method:
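ER-alpha-UAS-bla GripTite HEK293 cells, 5000/well in 2% charcoal/dextran-stripped FBS medium, treated with compound titrations 18 h at 37 C. CCF4 beta-lactamase read by fluorescence after 2 h RT; normalised to 20 nM 17-beta-estradiol (100%) and DMSO (0%), Hill fit for EC50 and efficacy.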

In experiment [19] the target is Glucocorticoid receptor (Homo sapiens) (UniProt P04150). In words: qHTS assay for small molecule agonists of glucocorticoid receptor signaling (AID 588532; active = well fitted curve in the direction sought with a large enough effect in the signal ratio, with a control signal flat; the % refers to the signal ratio;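 also: 100% = dexamethasone at 0.1 µM and 0% = DMSO only wells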). The note with it: HeLa MMTV-bla, beta-lactamase ratio, agonist, 18 h; stronger effect = higher value; percent of dexamethasone control, DMSO zero. The gist of the method: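 Stimulation of a glucocorticoid response element-driven beta-lactamase gene was measured in HeLa cells. Responses were scaled between DMSO basal and 0.1 uM dexamethasone, then fitted for half-maximal stimulation.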

Experiment [20] shares this target. In words: qHTS assay for small molecule antagonists of glucocorticoid receptor signaling (AID 588533; active = well fitted inhibition curve with a large enough effect in the signal ratio, with a control signal flat, not every such curve was filed as active; the % refers to the signal ratio;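 also: cells stimulated with 2 nM dexamethasone as agonist; % is scaled to controls: 0 for no effect and ±100 for the full control effect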). In outline: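 Antagonist-mode qHTS: compound titrations added to GRE-bla HeLa cells, then dexamethasone 2 nM final; 18 h, 37 C. CCF4 FRET fluorescence normalized to dexamethasone and DMSO; IC50 from Hill fit.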
For experiment [21], the target named is Peroxisome proliferator-activated receptor delta (Homo sapiens) (UniProt Q03181). The experiment is described as follows: qHTS assay for small molecule agonists of peroxisome proliferator-activated receptor delta signaling (AID 588534; calls by dose curve;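 also: 0% = DMSO basal wells and 100% = positive control agonist at 10 µM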). In outline: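 Cells carrying a PPAR-delta beta-lactamase reporter were treated with compounds for 18 h at 37 °C in agonist mode. CCF4 fluorescence was read after 2 h; EC50 and efficacy from Hill fits.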

A short description of experiment [22]: qHTS assay for small molecule antagonists of peroxisome proliferator-activated receptor delta signaling (AID 588535; active = well fitted inhibition curve with a large enough effect in the signal ratio, with a control signal flat, not every such curve was filed as active; the % refers to the signal ratio;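 as to max response: cells co-treated with a PPAR-delta agonist as stimulator during compound exposure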). The note with it: HEK293T PPARd-UAS-bla, beta-lactamase FRET ratio, 18 h; 460 nm channel. In outline:
(§1)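 Reporter: UAS-bla under PPAR-delta response element, HEK293T host. Medium: 2% charcoal/dextran FBS. Dosing: titration, 18 hrs, 37 C. Detection: CCF4, 2 hrs RT, 405 ex/460 and 530 em.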

For experiment [23], the target named is Peroxisome proliferator-activated receptor delta (Homo sapiens) (UniProt Q03181). The description is as above. In outline: as §1

Where “and” joins values, the source holds several entries; their conditions need not be identical. Equal values may be shown once. Records with an inconclusive call do not appear. Calls of active or inactive are those of the source. Unless noted, calls follow the shape of the dose curve; as a rule, active = well fitted cell-killing curve with a large enough effect; inconclusive = small, poorly fitted or top-dose-only effect; inactive = flat fitted curve, though single readings scatter.

Chain of Peroxisome proliferator-activated receptor delta (Homo sapiens) (Q03181 whole entry, looked up): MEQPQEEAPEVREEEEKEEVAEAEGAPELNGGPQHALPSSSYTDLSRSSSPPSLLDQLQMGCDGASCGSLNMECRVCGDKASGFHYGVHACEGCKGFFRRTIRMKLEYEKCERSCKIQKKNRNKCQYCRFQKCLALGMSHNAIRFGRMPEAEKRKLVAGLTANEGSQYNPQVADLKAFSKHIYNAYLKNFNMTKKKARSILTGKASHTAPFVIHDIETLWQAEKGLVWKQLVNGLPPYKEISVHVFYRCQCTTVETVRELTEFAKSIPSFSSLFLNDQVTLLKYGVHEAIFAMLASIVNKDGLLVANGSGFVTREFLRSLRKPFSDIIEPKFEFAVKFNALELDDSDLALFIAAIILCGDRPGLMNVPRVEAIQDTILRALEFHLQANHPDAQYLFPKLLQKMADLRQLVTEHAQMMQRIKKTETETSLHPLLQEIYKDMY
Chain of Glucocorticoid receptor (Homo sapiens) (P04150 whole entry, looked up): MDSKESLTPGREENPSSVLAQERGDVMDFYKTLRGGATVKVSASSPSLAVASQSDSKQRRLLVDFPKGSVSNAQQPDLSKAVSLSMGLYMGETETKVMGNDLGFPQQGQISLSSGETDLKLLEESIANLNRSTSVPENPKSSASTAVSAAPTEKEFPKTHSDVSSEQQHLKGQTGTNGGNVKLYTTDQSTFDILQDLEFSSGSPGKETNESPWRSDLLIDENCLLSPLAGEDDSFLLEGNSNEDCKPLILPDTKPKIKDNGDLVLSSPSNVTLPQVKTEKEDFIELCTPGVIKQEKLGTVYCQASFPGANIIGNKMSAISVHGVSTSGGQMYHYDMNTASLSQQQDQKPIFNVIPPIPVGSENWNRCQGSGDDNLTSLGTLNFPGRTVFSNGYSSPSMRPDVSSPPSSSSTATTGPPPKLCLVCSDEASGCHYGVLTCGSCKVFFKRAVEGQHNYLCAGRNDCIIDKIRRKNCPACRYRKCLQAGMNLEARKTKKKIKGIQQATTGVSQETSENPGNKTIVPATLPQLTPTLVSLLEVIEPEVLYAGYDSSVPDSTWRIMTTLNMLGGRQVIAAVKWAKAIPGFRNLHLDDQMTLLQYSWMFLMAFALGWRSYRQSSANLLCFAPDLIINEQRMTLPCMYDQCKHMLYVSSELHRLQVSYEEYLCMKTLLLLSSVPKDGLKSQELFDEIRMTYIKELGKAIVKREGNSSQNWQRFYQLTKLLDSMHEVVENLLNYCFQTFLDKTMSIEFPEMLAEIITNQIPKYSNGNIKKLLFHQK
Chain of Estrogen receptor (Homo sapiens) (P03372 whole entry, looked up): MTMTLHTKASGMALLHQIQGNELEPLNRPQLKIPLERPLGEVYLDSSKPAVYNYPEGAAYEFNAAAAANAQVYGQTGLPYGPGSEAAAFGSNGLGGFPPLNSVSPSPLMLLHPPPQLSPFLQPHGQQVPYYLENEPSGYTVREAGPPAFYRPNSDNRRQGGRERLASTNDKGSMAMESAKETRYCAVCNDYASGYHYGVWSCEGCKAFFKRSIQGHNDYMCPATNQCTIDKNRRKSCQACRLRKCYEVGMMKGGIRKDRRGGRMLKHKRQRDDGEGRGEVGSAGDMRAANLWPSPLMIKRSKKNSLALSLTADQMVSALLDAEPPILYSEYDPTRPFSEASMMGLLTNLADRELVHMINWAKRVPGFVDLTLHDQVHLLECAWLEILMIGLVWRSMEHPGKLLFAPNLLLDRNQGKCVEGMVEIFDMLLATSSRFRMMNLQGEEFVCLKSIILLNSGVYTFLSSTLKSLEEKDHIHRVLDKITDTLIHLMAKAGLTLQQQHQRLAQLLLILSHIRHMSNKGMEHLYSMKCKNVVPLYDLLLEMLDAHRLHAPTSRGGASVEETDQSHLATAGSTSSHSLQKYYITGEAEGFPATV

Turning to `BrCCBr`, the Potency result in experiment [1], in experiment [2], in experiment [3], in experiment [4], in experiment [5] and in [6] was “inactive” each time. The Potency result in experiment [7], in experiment [8], in [9], in [10], in experiment [11] and in experiment [12] was “inactive” throughout. For the same molecule, the Potency entry in [13], in experiment [14], in [15], in experiment [16], in [17] and in [18] was “inactive” each time. Besides, the Potency entry in experiment [20] and in experiment [23] was “inactive” each time. For the same molecule, the activation in experiment [19] was 2.21% (inactive) and 1.87% (inactive). Besides, the molecule was classed as inactive in [21]. The max response in experiment [22] is -6.18% and 14.8%.
